Measurements published in PubChem BioAssay AID1159580 (chemical genetic matrix, 2015).
Several values for one entry are separate records, joined by “and”; a condition that tells them apart may be missing. Identical values can stand only once. About 2,000 (36%) of roughly 5,500 compounds were called active. Inconclusive results (about 18%) are left out. Cut-off read from the data, not from the text of the source: active = normalized growth mostly below about 0.91 (no sharp cut-off); inconclusive = no clear call, values can overlap the other calls; inactive = mostly above about 0.92. Some of the results follow.

Test: chemical genetic growth profiling, strain panel (AID 1159580);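 note: tested at 20 µM; growth read once vehicle control cultures reached saturation at 30 °C; 1 = growth at the plate median or of vehicle wells; lower values mean less growth of the strain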
Conditions: S. cerevisiae deletion strains, growth OD
[1] = locus YHR030C, strain SLT2, hits give low values
[2] = locus YHR079C, strain IRE1, hits give low values
[3] = locus YJL095W, strain BCK1, hits give low values
[4] = locus YJR066W, strain TOR1, hits give low values
[5] = locus YLR113W, strain HOG1, hits give low values
[6] = locus YNL183C, strain NPR1, hits give low values
[7] = locus YOR231W, strain MKK1, hits give low values
[8] = locus YPL256C, strain CLN2, hits give low values

Measured: normalized growth

NCCCCN
inactive: locus YAL013W, strain DEP1, hits give low values 1.02 | locus YAL040C, strain CLN3, hits give low values 1.07 | locus YBR021W, strain FUR4, hits give low values 1.02 | locus YBR229C, strain ROT2, hits give low values 1 | locus YCL029C, strain bik1, hits give low values 0.99 | locus YCL061C, strain MRC1 (second series), hits give low values 0.999 | locus YDL035C, strain GPR1, hits give low values 1.04 | locus YDL074C, strain BRE1, hits give low values 1.01 | locus YDL101C, strain DUN1, hits give low values 1.01 | locus YDL185W, strain tfp1, hits give low values 1.02 | locus YDL192W, strain arf1, hits give low values 1.01 | locus YDR101C, strain arx1, hits give low values 0.971 | locus YDR150W, strain NUM1, hits give low values 1.01 | locus YDR162C, strain NBP2, hits give low values 1.04 | locus YDR318W, strain mcm21, hits give low values 1.01 | locus YDR363W, strain ESC2, hits give low values 1.03 | locus YDR388W, hits give low values 1.01 | locus YDR502C, strain sam2, hits give low values 0.994 | locus YEL061C, strain CIN8, hits give low values 1.01 | locus YER002W, strain NOP16, hits give low values 1 | locus YER110C, hits give low values 1.01 | locus YER155C, strain BEM2, hits give low values 1.01 | locus YER167W, strain BCK2, hits give low values 1.02 | locus YGL078C, strain dbp3, hits give low values 0.995 | locus YGL086W, strain mad1, hits give low values 0.985 | locus YGL248W, strain PDE1, hits give low values 1 | locus YGR078C, strain PAC10, hits give low values 0.999 | locus YGR135W, strain pre9, hits give low values 1.06 | locus YGR229C, strain SMI1, hits give low values 1.02 and 1.01 | locus YGR252W, strain gcn5, hits give low values 1.04 | [1] 1 and 0.949 | locus YHR079C, strain IRE1 (second series), hits give low values 1 | [2] 0.969 | locus YHR094C, strain hxt1, hits give low values 1.01 | locus YHR129C, strain ARP1, hits give low values 1.01 | locus YHR200W, strain rpn10, hits give low values 1 | locus YIL066C, strain RNR3, hits give low values 1.01 | locus YIL073C, strain SPO22, hits give low values 1.11 | locus YIL125W, strain kgd1, hits give low values 0.997 | locus YIR030C, strain dcg1, hits give low values 0.999 | [3] 1.01 and 0.994 | locus YJL134W, strain LCB3, hits give low values 1.01 | locus YJL168C, strain set2, hits give low values 1.01 | locus YJL187C, strain SWE1 (second series), hits give low values 1.01 | locus YJR043C, strain POL32, hits give low values 1 | [4] 0.93 | locus YJR075W, strain HOC1, hits give low values 1.01 | locus YKL009W, strain mrt4, hits give low values 0.99 | locus YKL068W, hits give low values 0.999 | locus YKL085W, strain MDH1 (second series), hits give low values 1 | locus YKL085W, strain MDH1, hits give low values 1 | locus YKL190W, strain CNB1, hits give low values 0.999 | locus YKR001C, strain vps1, hits give low values 1 | locus YLR039C, strain RIC1, hits give low values 1.05 | locus YLR058C, strain SHM2, hits give low values 1.01 | locus YLR102C, strain apc9, hits give low values 1 | [5] 1.01 | locus YLR262C, strain YPT6, hits give low values 1.06 | locus YLR268W, strain sec22, hits give low values 0.996 | locus YLR330W, strain CHS5, hits give low values 1.01 | locus YLR342W, strain FKS1 (second series), hits give low values 1.07 | locus YLR371W, strain rom2, hits give low values 1 | locus YLR418C, strain cdc73, hits give low values 1.03 | locus YML016C, strain PPZ1, hits give low values 1 | locus YML032C, strain rad52, hits give low values 0.992 | locus YML124C, strain tub3, hits give low values 1 | locus YMR078C, strain ctf18, hits give low values 1 | locus YMR223W, strain ubp8, hits give low values 1.05 | locus YMR307W, strain GAS1, hits give low values 1.07 and 1.01 | locus YNL067W, strain RPL9B, hits give low values 1 | locus YNL128W, strain TEP1, hits give low values 1.01 | locus YNL153C, strain GIM3, hits give low values 1 | locus YNL175C, strain NOP13, hits give low values 1 | [6] 0.961 | locus YNL197C, strain WHI3, hits give low values 1 | locus YNL224C, strain SQS1, hits give low values 1 | locus YNL233W, strain BNI4, hits give low values 1.01 | locus YNL250W, strain rad50, hits give low values 1.03 | locus YNL271C, strain bni1, hits give low values 1.01 | locus YNL298W, strain CLA4, hits give low values 1.01 | locus YNL307C, strain MCK1, hits give low values 1.02 | locus YNR052C, strain pop2, hits give low values 1 | locus YOL012C, strain htz1 0.897 | locus YOL147C, strain pex11, hits give low values 1.01 | locus YOR061W, strain CKA2, hits give low values 1 | locus YOR069W, strain VPS5, hits give low values 1.01 | locus YOR083W, strain WHI5 (second series), hits give low values 1.01 | locus YOR136W, strain idh2, hits give low values 0.992 | locus YOR144C, strain elg1, hits give low values 1 | locus YOR184W, strain ser1, hits give low values 1 | [7] 0.957 | locus YOR316C, strain cot1, hits give low values 1 | locus YPL055C, strain LGE1, hits give low values 0.99 | locus YPL241C, strain CIN2, hits give low values 1.01 | [8] 0.958 | locus YPR119W, strain clb2, hits give low values 0.994 | locus YPR141C, strain kar3, hits give low values 1 | locus YPR163C, strain tif3, hits give low values 1.01 | locus YPR167C, strain met16, hits give low values 1 | strain wtn01, hits give low values 0.995

CCC(=O)NCC[C@@H]1CCc2ccc3c(c21)CCO3
active: locus YOR270C, strain vph1, hits give low values 0.771
inactive: locus YAL021C, strain ccr4, hits give low values 1.03 | locus YAL026C, strain drs2, hits give low values 1.01 | locus YAL030W, strain snc1, hits give low values 1.01 | locus YBL061C, strain skt5, hits give low values 1.02 | locus YBR009C, strain hhf1, hits give low values 0.987 | locus YBR023C, strain chs3, hits give low values 1.02 | locus YBR171W, strain sec66, hits give low values 1 | locus YBR231C, strain swc5, hits give low values 0.993 | locus YBR279W, strain paf1, hits give low values 1.02 | locus YCL011C, strain gbp2, hits give low values 1 | locus YCL016C, strain dcc1, hits give low values 1.04 | locus YCL061C, strain MRC1, hits give low values 0.988 | locus YCL069W, strain vba3, hits give low values 1 | locus YCR088W, strain abp1, hits give low values 1.01 | locus YDL005C, strain med2, hits give low values 0.995 | locus YDL040C, strain nat1, hits give low values 1 | locus YDR001C, strain nth1, hits give low values 1 | locus YDR069C, strain doa4, hits give low values 0.982 | locus YDR137W, strain rgp1, hits give low values 1.04 | locus YDR159W, strain sac3, hits give low values 0.924 | locus YDR195W, strain ref2 1.01 | locus YDR297W, strain sur2, hits give low values 0.989 | locus YDR334W, strain swr1, hits give low values 1 | locus YDR335W, strain msn5, hits give low values 0.998 | locus YDR392W, strain spt3, hits give low values 0.988 | locus YEL003W, strain gim4, hits give low values 0.972 | locus YEL037C, strain rad23, hits give low values 1.01 | locus YEL061C, strain CIN8 (second series), hits give low values 0.991 | locus YER015W, strain faa2, hits give low values 1 | locus YER016W, strain bim1, hits give low values 1.02 | locus YER111C, strain swi4, hits give low values 1.03 | locus YER155C, strain BEM2 (second series), hits give low values 1.06 | locus YFR010W, strain ubp6, hits give low values 0.953 | locus YGL167C, strain pmr1, hits give low values 1 | locus YGL173C, strain kem1, hits give low values 0.978 | locus YGL227W, strain vid30, hits give low values 1.01 | locus YGL240W, strain doc1, hits give low values 1.01 | locus YGL253W, strain hxk2, hits give low values 0.972 | locus YHR013C, strain ard1, hits give low values 1.02 | locus YHR027C, strain rpn1, hits give low values 0.998 | [1] 0.947 | [2] 0.953 | locus YHR142W, strain chs7, hits give low values 0.989 | locus YJL092W, strain hpr5, hits give low values 1.01 | locus YJL095W, strain BCK1 (second series), hits give low values 1.01 | [3] 0.981 | locus YJL115W, strain asf1, hits give low values 1.02 | locus YJL129C, strain trk1, hits give low values 1 | locus YJL154C, strain vps35, hits give low values 1.01 | locus YJL164C, strain tpk1, hits give low values 0.968 | locus YJL166W, strain qcr8, hits give low values 0.98 | locus YJL187C, strain SWE1, hits give low values 1.01 | [4] 0.936 | locus YKL160W, strain elf1, hits give low values 1.05 | locus YKR026C, strain gcn3, hits give low values 1.01 | locus YKR091W, strain srl3, hits give low values 1 | locus YLL001W, strain dnm1, hits give low values 0.952 | locus YLL026W, hits give low values 1 | locus YLL041C, strain sdh2, hits give low values 0.997 | locus YLR027C, strain aat2, hits give low values 0.999 | [5] 0.95 | locus YLR221C, strain rsa3, hits give low values 0.953 | locus YLR258W, strain gsy2, hits give low values 1.02 | locus YLR262C, strain YPT6 (second series), hits give low values 1.01 | locus YLR320W, strain mms22, hits give low values 0.975 | locus YLR342W, strain FKS1, hits give low values 1 | locus YLR357W, strain rsc2, hits give low values 1.02 | locus YLR370C, strain arc18, hits give low values 1 | locus YLR384C, strain iki3, hits give low values 1.01 | locus YML120C, strain ndi1, hits give low values 0.963 | locus YMR058W, strain fet3, hits give low values 1.01 | locus YMR125W, strain sto1, hits give low values 1 | locus YMR129W, hits give low values 0.985 | locus YMR205C, strain PFK2, hits give low values 1 | locus YMR231W, strain pep5, hits give low values 1 | locus YNL071W, strain lat1, hits give low values 1.01 | [6] 0.904 | locus YNL209W, strain ssb2, hits give low values 1.01 | locus YNL248C, strain rpa49, hits give low values 1.01 | locus YNL322C, strain KRE1 (second series), hits give low values 1.02 | locus YNR049C, strain mso1, hits give low values 1 | locus YOR001W, strain rrp6, hits give low values 0.929 | locus YOR070C, strain gyp1, hits give low values 1.02 | locus YOR080W, strain dia2, hits give low values 1.01 | locus YOR083W, strain WHI5, hits give low values 0.966 | locus YOR106W, strain vam3, hits give low values 1 | [7] 0.969 | locus YOR265W, strain rbl2, hits give low values 1 | locus YOR290C, strain snf2, hits give low values 1.01 | locus YPL051W, strain arl3, hits give low values 1.06 | locus YPL078C, strain atp4, hits give low values 1.03 | locus YPL106C, strain sse1, hits give low values 1.04 | locus YPL240C, strain hsp82, hits give low values 1.01 | [8] 0.942
